Where “and” joins values, the source holds several entries; their conditions need not be identical. Equal values may be shown once. Records with an inconclusive call do not appear. A call without a number means that no potency is given here. Calls of active or inactive are those of the source. The call rests on the fitted dose curve; in most records, active means well fitted curve in the direction sought with a large enough effect; inconclusive means small, poorly fitted or top-dose-only effect, or another doubt; inactive means no such curve, though single readings can be large; an effect the other way counts as inactive or inconclusive. Non-standard residues stand in square brackets, D forms with d. Residues, ends and D or L forms follow the SMILES beside them. *: point of attachment. Sta = CC(C)C[C@H](N)[C@@H](O)CC(=O)O; Isovaleryl = CC(C)CC(=O)*
Key:
[1] = P-glycoprotein substrates identified in KB-8-5-11 adenocarcinoma cell line, qHTS therapeutic library screen (AID 1346987); further: nearly all actives have a fitted effect of over 65% in size; further: potency means the concentration at half of the fitted maximal effect
Method in brief: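 P-gp-mediated resistance screen: KB-8-5-11 cells treated 72 h with compounds in dose-response. CellTiter-Glo viability.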

[2] = NS1 protein of Zika virus - qHTS assay to identify small molecule inhibitors in human HEK 293 cells (AID 1347053); further: nearly all actives have a fitted effect of over 55% in size; further: potency means the concentration at half of the fitted maximal effect
Method in brief: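 HEK 293; 20 h pre-culture, 37 C/5% CO2; cpd 1 h pre-infection; ZIKV MR766, MOI = 0.5, 24 h, 37 C; TR-FRET NS1 readout (two anti-NS1 Abs); norm. to no-virus vs infected.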

[3] = qHTS of pediatric cancer cell lines to identify multiple opportunities for drug repurposing: Primary screen for TC32 cells (AID 1347089); further: nearly all actives have a fitted effect of over 60% in size; further: potency means the concentration at half of the fitted maximal effect
Method in brief: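 TC32 cells, 500-1,000/well in growth medium, compound-treated 48 h at 37 °C; viability from CellTiter-Glo luminescence. Primary screen: MIPE 11-point (0.78 nM–46 µM final), NPC 8-point (0.59 nM–46 µM final); confirmatory at 11-point dilutions.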

[4] = qHTS of pediatric cancer cell lines to identify multiple opportunities for drug repurposing: Primary screen for DAOY cells (AID 1347090); further: nearly all actives have a fitted effect of over 55% in size; further: potency means the concentration at half of the fitted maximal effect
Method in brief: (§1)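 Viability measured as metabolically active cells via CellTiter-Glo luminescence following 48 hours of compound exposure, 11-point dilutions in confirmatory testing. 500-1,000 cells/well plated 5 hours before dosing; controls were DMSO and 2.3 µM bortezomib.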

[5] = qHTS of pediatric cancer cell lines to identify multiple opportunities for drug repurposing: Primary screen for SJ-GBM2 cells (AID 1347091); further: potency means the concentration at half of the fitted maximal effect
Method in brief: as §1

[6] = qHTS of pediatric cancer cell lines to identify multiple opportunities for drug repurposing: Primary screen for BT-37 cells (AID 1347094); further: potency means the concentration at half of the fitted maximal effect
Method in brief: (§2)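 Plated cells (500-1,000 per well, growth media) were allowed to settle for 5 hours, treated with compound dilutions for 48 hours, then lysed with CellTiter-Glo for 15 min at room temperature before luminescence reading.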

[7] = qHTS of pediatric cancer cell lines to identify multiple opportunities for drug repurposing: Primary screen for NB-EBc1 cells (AID 1347095); further: potency means the concentration at half of the fitted maximal effect
Method in brief: as §2

[8] = qHTS of pediatric cancer cell lines to identify multiple opportunities for drug repurposing: Primary screen for U-2 OS cells (AID 1347096); further: nearly all actives have a fitted effect of over 50% in size
Method in brief: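 Viability after 48 h compound treatment at 37C, 500-1,000 cells/well, read as ATP luminescence with CellTiter-Glo. Primary screens used 11-point (MIPE, 0.78 nM-46 µM) or 8-point (NPC, 0.59 nM-46 µM) final concentrations; follow-up screens used 11-point dilutions.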

[9] = qHTS of pediatric cancer cell lines to identify multiple opportunities for drug repurposing: Primary screen for Saos-2 cells (AID 1347097); further: nearly all actives have a fitted effect of over 40% in size; further: potency means the concentration at half of the fitted maximal effect
Method in brief: as §2

[10] = qHTS of pediatric cancer cell lines to identify multiple opportunities for drug repurposing: Primary screen for SK-N-SH cells (AID 1347098);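 further: DMSO served as neutral control and bortezomib at 2.3 µM as positive control; nearly all actives have a fitted effect of over 65% in size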
Method in brief: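 Cells (500-1,000/well) rested 5 h, then received compounds for 48 h; metabolically active cells were measured by CellTiter-Glo luminescence. Final concentrations spanned up to 46 µM (MIPE, 11-point) or 0.59 nM-46 µM (NPC, 8-point) in primary screens, 11-point in follow-ups.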

[11] = qHTS of pediatric cancer cell lines to identify multiple opportunities for drug repurposing: Primary screen for A673 cells (AID 1347092); further: nearly all actives have a fitted effect of over 45% in size; further: potency means the concentration at half of the fitted maximal effect
Method in brief: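 A673 cells (500-1,000 cells/well) were treated 48 hours at 37 degrees C with compounds at 11-point (0.78 nM to 46 µM) or 8-point (0.59 nM to 46 µM) dilutions. Viability read by CellTiter-Glo luminescence; concentration-response curves fitted.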

[12] = qHTS of pediatric cancer cell lines to identify multiple opportunities for drug repurposing: Primary screen for SK-N-MC cells (AID 1347093); further: potency means the concentration at half of the fitted maximal effect
Method in brief: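 Metabolically active cells were quantified by ATP-dependent luminescence (CellTiter-Glo, 15 min at room temperature) following 48 h treatment. Cells had been plated at 500-1,000 per well and settled for 5 h beforehand.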

[13] = qHTS of pediatric cancer cell lines to identify multiple opportunities for drug repurposing: Primary screen for NB1643 cells (AID 1347099); further: nearly all actives have a fitted effect of over 50% in size; further: potency means the concentration at half of the fitted maximal effect
Method in brief: as §2

SMILES	Potency [1]	Potency [2]	Potency [3]	Potency [4]	Potency [5]	Potency [6]	Potency [7]	Potency [8]	Potency [9]	Potency [10]	Potency [11]	Potency [12]	Potency [13]
Cc1ccc(C)c(OCCCC(C)(C)C(=O)O)c1	inactive	inactive	inactive	inactive	inactive	inactive	inactive	inactive	inactive	inactive	–	–	–
C[Se]CCC(N)C(=O)O (stereo not given)	inactive	inactive	–	inactive	inactive	inactive	inactive	inactive	inactive	inactive	inactive	54 µM (active)	–
S=c1nc[nH]c2nc[nH]c12	2.59 µM (active) and 2.64 µM (active)	14.8 µM (active)	8.36 µM (active) and 20.8 µM (active)	2.66 µM (active) and 5.9 µM (active)	1.19 µM (active) and 3.32 µM (active)	2.46 µM (active) and 3.43 µM (active)	531 nM (active) and 1.66 µM (active)	–	inactive	inactive	–	11.8 µM (active)	–
CCCCCCCCOc1ccccc1C(=O)Nc1ccc(C(=O)OCC[N+](C)(CC)CC)cc1	inactive	inactive	inactive	–	–	–	inactive	–	29.6 µM (active)	–	–	–	–
Nc1cccc2c1CN(C1CCC(=O)NC1=O)C2=O (stereo not given)	inactive	inactive	inactive	inactive	inactive	inactive	inactive	inactive	inactive	inactive	–	inactive	inactive
CCOC(=O)c1c(C)n(C)c2ccc(O)cc12	inactive	inactive	inactive	inactive	inactive	inactive	inactive	inactive	inactive	inactive	–	inactive	inactive
Cc1cc(=O)oc2cc(O)ccc12	inactive	inactive	–	inactive	inactive	inactive	inactive	inactive	inactive	inactive	inactive	inactive	inactive
CCC(C)(Oc1ccc(C2(c3ccc(OC(C)(CC)C(=O)O)cc3)CCCCC2)cc1)C(=O)O (stereo not given)	inactive	inactive	–	inactive	inactive	inactive	inactive	inactive	–	inactive	inactive	inactive	inactive
CNC[C@@H](O)[C@@H](O)[C@H](O)[C@H](O)CO	inactive	inactive	inactive	inactive	inactive	inactive	inactive	inactive	inactive	inactive	–	23.5 µM (active)	inactive
Cc1ccc(Nc2nccc(N(C)c3ccc4c(C)n(C)nc4c3)n2)cc1S(N)(=O)=O	inactive	inactive	inactive	–	14.8 µM (active)	–	–	–	–	–	inactive	8.41 µM (active) and 16.6 µM (active)	inactive
COc1c(O)cc2c(c1O)[C@@H]1O[C@H](CO)[C@@H](O)[C@H](O)[C@H]1OC2=O	inactive	inactive	inactive	inactive	inactive	inactive	inactive	inactive	–	inactive	–	inactive	inactive
C[C@]12CCC(=O)C=C1CC[C@@H]1[C@H]2[C@@H](O)C[C@@]2(C)[C@H]1CC[C@]2(O)C(=O)CO	inactive	inactive	–	inactive	inactive	inactive	inactive	inactive	inactive	–	18.7 µM (active)	inactive	–
COc1ccc(C2(C#N)CCC(C(=O)O)CC2)cc1OC1CCCC1 (stereo not given)	inactive	inactive	–	inactive	inactive	inactive	inactive	inactive	inactive	–	–	16.6 µM (active)	11.8 µM (active)
C=C(c1ccc(C(=O)O)cc1)c1cc2c(cc1C)C(C)(C)CCC2(C)C	inactive	inactive	inactive	–	26.6 µM (active)	inactive	–	inactive	inactive	inactive	inactive	2.11 µM (active)	inactive
CC(C)CC(=O)N[C@H](C(=O)N[C@H](C(=O)N[C@@H](CC(C)C)[C@@H](O)CC(=O)N[C@@H](C)C(=O)N[C@@H](CC(C)C)[C@@H](O)CC(=O)O)C(C)C)C(C)C (Isovaleryl-VV[Sta]A[Sta]-OH)	inactive	inactive	inactive	inactive	inactive	inactive	–	inactive	inactive	inactive	–	inactive	inactive

— PubChem BioAssay (NCATS)
